This note sets out measurements from PubChem BioAssay.

“And” between values parts separate entries of the source, which are not always exact repeats. Equal values may be shown once. The source made the active and inactive calls.

For one assay, the target named is Albumin (Bos taurus) (UniProt P02769). The experiment in a line: compounds binding labelled BSA control protein – biochemical, small-molecule microarray, Alexa647 label, 635/667 nm fluorescence, artefact control for SMM control protein annotation, profiling panel (AID 1118).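 Also: score merges 667 nm emission intensity and signal-to-noise per printed compound spot.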 Particulars: BSA-A647 binding, fluorescence 635 nm, higher = more signal.
Assay [1] is described as follows: probe aXIP binding to arrayed compounds – biochemical, NeuroSMM set, 635/667 nm fluorescence, primary screen (AID 1119).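 Also: probe is the protein aXip251-270 applied at 1 µg/mL to compound-printed slides; binding of probe to printed compounds measured as 667 nm fluorescence plus signal to noise.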 Particulars: small-molecule microarray, higher = more signal, called active from +8 up or from −8 down.
Assay [2] in a line: probe aNOTCH3 binding on compound microarray – biochemical, small-molecule microarray, 635/667 nm fluorescence, primary screen (AID 1120).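 Also: probe is a biotin-tagged antibody raised against NOTCH3 rather than NOTCH3 protein; score merges spot fluorescence near 667 nm with spot signal to noise.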 Particulars: higher = more signal.
Assay [3] can be described thus: probe aNOTCH2 binding on compound microarray – biochemical, small-molecule microarray, 635/667 nm fluorescence, primary screen (AID 1121).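 Also: score merges feature fluorescence read at 667 nm with its signal to noise.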 Particulars: higher = more signal.
In assay [4] the target is Carbonic anhydrase 2 (Homo sapiens) (UniProt P00918). As to the kind of experiment: compounds binding carbonic anhydrase 2 – biochemical, small-molecule microarray, Alexa647-labelled CAII, profiling panel (AID 1122). Conditions: CAII-A647 binding fluorescence, higher = more signal.
A short description of assay [5]: COS7 lysate on small-molecule microarray, probe aHis, 635 nm (AID 1123).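 Also: z-score combines 667nm fluorescence intensity with signal-to-noise per printed compound spot.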 Particulars: COS7 cell lysate, fluorescence, higher = more signal.
Assay [6] in a line: probe aLAP1 signal on lysate-treated microarray – cell lysate, small-molecule microarray, COS7 lysate, primary screen (AID 1124).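 Also: lysate comes from COS7 cells expressing LAP1 and is applied at 0.3 µg/mL; score merges spot fluorescence near 667 nm with signal-to-noise over triplicate slides.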 Particulars: probe aLAP1, fluorescence, higher = more signal.
The subject of another assay is Sam68 (KHDRBS1). The experiment in a line: compounds binding KHDRBS1 protein – biochemical, small-molecule microarray, 635 nm fluorescence, primary screen (AID 1125).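 Also: score merges 667 nm channel intensity with signal to noise over triplicate slides.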 Conditions: higher = more signal.
Assay [7] relates to Chordin-like protein 2 (CHRDL2). The experiment in a line: compounds binding chordin-like 2 – biochemical, small-molecule microarray, 635 nm fluorescence, primary screen (AID 1126).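 Also: printed compound slides probed with Chrdl2 protein at 4 µg/mL for 1 h at 4 C; score merges 667 nm emission intensity with signal to noise over three replicate slides.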 Conditions: fluorescence 635 nm, higher = more signal.
The target in assay [8] is Concanavalin-A (Canavalia ensiformis) (UniProt P02866). The experiment in a line: compounds binding concanavalin A lectin – biochemical, small-molecule microarray, Alexa647 label, 635 nm, artefact control for SMM control protein annotation, primary screen (AID 1127).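 Also: z combines 667 nm emission intensity with signal-to-noise across three replicate slides.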 Conditions: ConA-A647 binding fluorescence, higher = more signal.
Concanavalin-A (Canavalia ensiformis), sequence (P02866 whole entry, looked up): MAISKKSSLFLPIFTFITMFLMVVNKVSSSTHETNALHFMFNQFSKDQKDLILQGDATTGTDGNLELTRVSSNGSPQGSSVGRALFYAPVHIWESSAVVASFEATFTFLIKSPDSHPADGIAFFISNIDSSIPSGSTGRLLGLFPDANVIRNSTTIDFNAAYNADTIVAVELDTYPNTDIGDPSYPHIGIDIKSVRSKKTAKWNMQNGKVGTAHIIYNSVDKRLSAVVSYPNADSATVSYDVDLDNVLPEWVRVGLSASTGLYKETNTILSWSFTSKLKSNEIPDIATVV

Albumin (Bos taurus), sequence (P02769 whole entry, looked up): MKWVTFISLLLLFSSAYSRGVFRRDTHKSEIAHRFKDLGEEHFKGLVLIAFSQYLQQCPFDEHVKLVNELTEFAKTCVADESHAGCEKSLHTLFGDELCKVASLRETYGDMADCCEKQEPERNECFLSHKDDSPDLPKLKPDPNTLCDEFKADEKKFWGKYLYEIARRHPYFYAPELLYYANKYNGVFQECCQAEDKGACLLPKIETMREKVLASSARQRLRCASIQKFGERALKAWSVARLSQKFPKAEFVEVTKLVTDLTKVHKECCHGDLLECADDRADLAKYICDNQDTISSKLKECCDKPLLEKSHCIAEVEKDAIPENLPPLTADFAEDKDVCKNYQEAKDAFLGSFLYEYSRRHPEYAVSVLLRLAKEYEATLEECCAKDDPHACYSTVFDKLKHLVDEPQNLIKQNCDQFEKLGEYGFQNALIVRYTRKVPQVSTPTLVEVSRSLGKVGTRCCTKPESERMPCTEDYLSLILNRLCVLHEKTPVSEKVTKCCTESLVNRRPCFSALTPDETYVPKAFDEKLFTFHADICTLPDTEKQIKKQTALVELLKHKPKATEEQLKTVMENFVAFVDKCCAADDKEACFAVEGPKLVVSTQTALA

For `C[N+](C)(C)CCCCCCNC(=O)[C@H]1C[C@H]2C(=O)N[C@@H](CCCC[N+](C)(C)C)C(=O)N2[C@H]1c1ccc(O)cc1`, the composite z-score is -1.56 and 0.119 with Albumin (Bos taurus); -0.0359 and -0.0947 in [2]; -0.136 and -0.0651 in assay [3]; 0.142 and 0.718 in assay [4]; 0.186 and 0.951 in assay [5]; -0.149 and -0.179 in assay [6]. The composite z-score is 0.0061 and 0.117 in the assay with Sam68 (KHDRBS1); 0.823 and 0.178 in assay [7]; -0.341 and -0.163 in assay [8]. Besides, the composite Z-score in [1] was -0.232 (inactive) and 0.577 (inactive).
In the case of `CO[C@H]1COC(=O)CC=C[C@H](C)[C@H](OC)COC(=O)[C@@H](C)COC(=O)CC=C[C@@H]1C`, the composite z-score was -0.774 and -0.721 in the assay with Albumin (Bos taurus); -0.0984 and -0.0932 in assay [2]; -0.153 and -0.14 in assay [3]; -0.173 and -0.455 in [4]; -0.315 and -0.798 in assay [5]; -0.497 and -0.561 in assay [6]. Further, the composite z-score was 0.467 and 0.0015 with Sam68 (KHDRBS1); 1.16 and 0.85 in assay [7]; -0.413 and -1.52 in [8]. In addition, in assay [1], the composite Z-score is 0.606 (inactive) and -0.054 (inactive).
As for `C=C[C@@H](C)[C@H](O)c1ccc(O)c2ccccc12`, the composite z-score with Albumin (Bos taurus) is -0.0066 and 0.457; in assay [2], -0.209 and -0.454; in assay [3], -0.247 and -0.223; in assay [4] it was -0.211 and -0.59; in assay [5], 0.294 and -0.0874; in assay [6], 0.279 and -0.559. The composite z-score is -0.309 and -1.66 in the assay on Sam68 (KHDRBS1); 1.34 and 0.0548 in assay [7]; -0.418 and -1.3 in [8]. In addition, the composite Z-score in [1] is 0.342 (inactive) and 0.259 (inactive).
In the case of `CC(=O)OC[C@H]1O[C@H](C#CC(C)(C)C)C=C[C@@H]1OC(C)=O`, the composite z-score with Albumin (Bos taurus) was 0.895; in [2] it was 0.116; in assay [3], -0.0649; in assay [4], 0.813; in assay [5], 1.6; in [6], 0.164. The composite z-score in the assay with Sam68 (KHDRBS1) was 1.22; in assay [7] it was 0.411; in assay [8], 1.09. The composite Z-score in assay [1] is -0.0921 (inactive).
`CCN1C(=O)[C@H]2[C@H]3[C@H](O)[C@H](O)CC(=NNC(=O)OCc4ccc(OC)cc4)[C@H]3CC[C@H]2C1=O`: the composite z-score in the assay with Albumin (Bos taurus) was 0.878; in [2], 0.0979; in assay [3], -0.0903; in assay [4] it was -0.121; in assay [5] it was 0.0203; in assay [6], 0.5. The composite z-score in the assay with Sam68 (KHDRBS1) is -0.0112; in assay [7], 0.737; in [8], 0.364. Also, the composite Z-score in [1] is -0.388 (inactive).
As to `C=CCN(C(=O)C(c1cccs1)N(C(=O)/C=C\C(=O)O)c1c(Cl)cccc1CO)C(C)(C)C` (stereo not given), the composite z-score was -0.693 and -0.455 in the assay with Albumin (Bos taurus); -0.538 and -0.562 in assay [2]; -0.125 and -0.182 in [3]; 0.884 and 0.936 in [4]; -0.625 and -0.42 in [5]; -0.766 and -0.131 in assay [6]. Besides, the composite z-score in the assay with Sam68 (KHDRBS1) was -1.95 and -0.769; in assay [7], -2.35 and -3.64; in assay [8], -1.12 and -0.782. For the same compound, the composite Z-score in assay [1] was 0.0333 (inactive) and 0.242 (inactive).
With `C[N+](C)(C)CCCCCCNC(=O)[C@H]1C[C@H]2C(=O)N[C@@H](CCCC[N+](C)(C)C)C(=O)N2[C@H]1c1cccc(OCCO)c1`, the composite z-score is -0.239 and -0.101 with Albumin (Bos taurus); -0.0647 and 0.203 in [2]; -0.148 and 0.046 in [3]; 0.655 and 0.419 in assay [4]; 0.897 and 0.214 in [5]; 0.479 and 0.285 in assay [6]. Further, the composite z-score in the assay on Sam68 (KHDRBS1) was 0.861 and 0.669; in assay [7], 1.22 and 1.04; in assay [8], 0.606 and 0.352. In [1], the composite Z-score was 0.891 (inactive) and -0.166 (inactive).
With `CO[C@@H]1C=CCC(=O)N2CCC[C@H]2C(=O)OC[C@H](C)C(=O)OC[C@H]1C`, the composite z-score was 0.987 in the assay with Albumin (Bos taurus); -0.0077 in assay [2]; 0.012 in assay [3]; 0.403 in assay [4]; -0.555 in assay [5]; -0.795 in assay [6]. The composite z-score with Sam68 (KHDRBS1) was 0.216; in assay [7], 1.01; in assay [8], -0.607. In [1], the composite Z-score is 0.392 (inactive).
As for `C=CC[C@@H](O)c1ccc(OCCO)cc1`, the composite z-score in the assay with Albumin (Bos taurus) is -0.155 and -0.308; in assay [2], -0.506 and -0.643; in assay [3] it was -0.222 and -0.176; in assay [4], 0.492 and 0.807; in assay [5], -0.638 and -0.478; in [6], -0.585 and -0.612. In addition, the composite z-score in the assay on Sam68 (KHDRBS1) was -0.813 and -0.661; in [7] it was -1.56 and -1.81; in assay [8], -0.831 and -1.48. Further, the composite Z-score in assay [1] is 0.0022 (inactive) and 0.259 (inactive).
For the compound `C=CCN(C(=O)C1N(C(C)(C)CO)C(=O)C2C(C(=O)O)C3C=CC21O3)c1ccc(OC)cc1` (stereo not given), the composite z-score with Albumin (Bos taurus) is -0.821 and -2.22; in [2], -0.383 and -0.578; in assay [3], -0.154 and -0.147; in assay [4], 0.548 and 0.314; in [5], 0.0457 and -0.218; in [6], 0.995 and -0.102. The composite z-score with Sam68 (KHDRBS1) is -0.718 and -1.28; in assay [7], -4.67 and -4.11; in [8], -0.79 and -1.96. For the same compound, in assay [1], the composite Z-score was 1.39 (inactive) and -0.174 (inactive).
As to `O=C1C[C@]2(c3ccc([N+](=O)[O-])cc3)C(=O)N(Cc3ccccc3)c3cc(CO)ccc3[C@H]2N1C1CCCCC1`, the composite z-score with Albumin (Bos taurus) was -0.047 and -0.118; in [2] it was -0.0627 and 0.13; in assay [3], -0.179 and 0.0118; in [4] it was 0.272 and 0.439; in assay [5] it was 0.366 and 1.14; in assay [6], 0.679 and -0.627. The composite z-score with Sam68 (KHDRBS1) was 0.802 and 0.377; in [7], -0.468 and 0.393; in assay [8] it was 0.28 and 0.772. Also, the composite Z-score in assay [1] was 0.285 (inactive) and -0.0345 (inactive).
With `C=CCN1C(=O)[C@]2(O[C@H](CCn3cc(CCO)nn3)[C@@H]([Si](C)(C)c3ccc(OC)cc3)[C@@H]2C)c2cc(N3C(=O)c4cccc5cccc3c45)ccc21`, the composite z-score is 0.558 and 0.668 with Albumin (Bos taurus); 0.0522 and 0.0259 in [2]; -0.106 and -0.162 in assay [3]; 0.227 and 0.417 in assay [4]; 1.88 and 0.772 in [5]; 0.163 and -0.46 in assay [6]. The composite z-score was 1.2 and 0.787 in the assay with Sam68 (KHDRBS1); 0.431 and 0.191 in [7]; 1.08 and 1.06 in [8]. Also, in assay [1], the composite Z-score was 0.729 (inactive) and 0.573 (inactive).
On to `C=CCN(CCCC)C(=O)C1N(CCCCCCO)C(=O)C2C(C(=O)O)C3C=CC21O3` (stereo not given), for which the composite z-score with Albumin (Bos taurus) is -1.52 and -1.4; in [2], -0.555 and -0.323; in assay [3], -0.222 and -0.185; in assay [4], 0.913 and 0.938; in assay [5], -0.809 and 0.159; in assay [6] it was 0.861 and 0.0304. In addition, the composite z-score in the assay on Sam68 (KHDRBS1) was -0.243 and -0.577; in assay [7], -1.56 and -3.19; in [8] it was -2.11 and -0.791. Moreover, the composite Z-score in [1] was 0.0063 (inactive) and 0.131 (inactive).
Consider `C=CCN(CCCCC)C(=O)C1N(C(C)(C)CO)C(=O)C2C(C(=O)O)C3C=CC21O3` (stereo not given), for which the composite z-score is -0.544 and -0.85 with Albumin (Bos taurus); -0.484 and -0.372 in [2]; -0.112 and -0.0984 in assay [3]; 0.196 and 0.327 in assay [4]; -1.14 and -0.703 in [5]; -0.385 and 0.137 in [6]. Further, the composite z-score with Sam68 (KHDRBS1) was -1.11 and -1.2; in assay [7], -1.84 and -2.83; in assay [8] it was -1.83 and -1.31. In addition, the composite Z-score in assay [1] was 0.159 (inactive) and -0.421 (inactive).
With `COCn1c2ccccc2c2nnc(C(C)=O)nc21`, the composite z-score with Albumin (Bos taurus) was -0.565 and -0.0926; in assay [2] it was -0.0647 and 0.106; in assay [3] it was -0.131 and -0.126; in [4] it was 0.158 and -0.258; in assay [5], -0.0769 and 0.263; in [6], 0.325 and 0.155. Besides, the composite z-score with Sam68 (KHDRBS1) was 0.132 and 0.584; in [7], 0.488 and 0.54; in [8], 0.133 and -0.0846. Further, the composite Z-score in assay [1] is -0.158 (inactive) and -0.123 (inactive).
For the compound `COC(=O)C1=C(C)N(Cc2ccccc2)[C@]23O[C@](C(=O)OC)(C(=O)N2[C@@H]1c1ccccc1)[C@H]1C(=O)N(C)C(=O)[C@H]13`, the composite z-score was 0.899 and 0.489 in the assay with Albumin (Bos taurus); -0.212 and 0.0751 in assay [2]; -0.116 and -0.148 in assay [3]; 0.354 and 0.309 in assay [4]; 0.909 and 0.901 in assay [5]; 0.262 and -0.0393 in assay [6]. The composite z-score was 1.19 and 0.0927 with Sam68 (KHDRBS1); 0.0101 and 0.385 in [7]; 1.08 and -0.174 in assay [8]. Moreover, the composite Z-score in [1] was -0.0443 (inactive) and 0.0886 (inactive).
